{
  "source": "PubChem BioAssay AID382",
  "about": "(SGCOxCompounds, 2006)",
  "target": "Dual specificity protein kinase CLK1 (Homo sapiens) (UniProt P49759)",
  "sequence (P49759 whole entry, looked up)": "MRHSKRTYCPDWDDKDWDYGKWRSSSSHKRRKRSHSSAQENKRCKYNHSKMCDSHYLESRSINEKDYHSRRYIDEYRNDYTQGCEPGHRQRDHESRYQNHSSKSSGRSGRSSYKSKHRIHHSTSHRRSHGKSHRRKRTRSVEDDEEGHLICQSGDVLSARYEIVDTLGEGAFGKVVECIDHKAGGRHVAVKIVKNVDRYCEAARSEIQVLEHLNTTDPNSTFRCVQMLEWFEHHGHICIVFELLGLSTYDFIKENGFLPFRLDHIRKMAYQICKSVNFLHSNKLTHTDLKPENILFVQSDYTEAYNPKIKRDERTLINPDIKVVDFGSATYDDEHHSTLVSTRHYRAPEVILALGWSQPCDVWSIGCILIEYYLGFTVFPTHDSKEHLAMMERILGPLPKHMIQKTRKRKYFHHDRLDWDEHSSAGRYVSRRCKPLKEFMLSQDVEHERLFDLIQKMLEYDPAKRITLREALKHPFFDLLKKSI",
  "experiment": "ligand-induced CLK1 melting temperature shift – biophysical, recombinant human kinase, DSF (AID 382)",
  "settings": "Recombinant CLK1, thermal shift (DSF), buffer 10 mM HEPES, stronger effect = higher value",
  "key": {"[1]": {"settings": "at 10 µM, protein 2 µM, NaCl 150 mM"}, "[2]": {"settings": "measured here: replicate experiment 2, at 10 µM, run 2, protein 2 µM, NaCl 150 mM"}},
  "note": "The source made the active and inactive calls. The rule behind the calls is not given here.",
  "data": [
    {"smiles": "COc1ccc2c(c1)/C(=C/c1cnc[nH]1)C(=O)N2", "values": [
      {"measurement": "Tm shift", "setting": "[1]", "value": "3.63 Celsius (active)"},
      {"measurement": "Tm shift", "setting": "[2]", "value": 3.4, "unit": "Celsius"}
    ]},
    {"smiles": "Cc1c2ccncc2c(C)c2c1[nH]c1ccccc12", "values": [
      {"measurement": "Tm shift", "setting": "at 10 µM, protein 2 µM, pH 7.5, NaCl 150 mM, with 50 mM Arg/Glu", "value": "3.3 Celsius (active)"}
    ]},
    {"smiles": "O=C1NC(=O)c2c1c1c3ccccc3n3c1c1c2c2ccccc2n1[C@@H]1CCC3O1", "values": [
      {"measurement": "Tm shift", "setting": "[1]", "value": "6.44 Celsius (active)"}
    ]},
    {"smiles": "N#C/C(=C1\\Nc2ccccc2S1)c1ccnc(NCCc2cccnc2)n1", "values": [
      {"measurement": "Tm shift", "setting": "at 10 µM, protein 2 µM, pH 7.5, NaCl 150 mM, with 50 µM L-Arg/L-Glu (1:1)", "value": "5.9 Celsius (active)"}
    ]},
    {"smiles": "O=C1Nc2ccccc2/C1=C\\c1cnc[nH]1", "values": [
      {"measurement": "Tm shift", "setting": "[1]", "value": "3.76 Celsius (active)"}
    ]},
    {"smiles": "CCn1cnc2c(Nc3cccc(Cl)c3)nc(N[C@@H]3CCCC[C@@H]3N)nc21", "values": [
      {"measurement": "Tm shift", "setting": "[1]", "value": "6.54 Celsius (active)"},
      {"measurement": "Tm shift", "setting": "[2]", "value": 4.5, "unit": "Celsius"}
    ]}
  ]
}
